Measurements from ChEMBL document CHEMBL1157539, “Thousands of chemical starting points for antimalarial lead identification” (Nature, 2010).

tested on: HepG2; test: GSK_TCMDC: Percent inhibition of human HepG2 cell line. Test compounds present at 10uM.; type: functional

| SMILES | Inhibition |
| --- | --- |
| CN(C(=O)/C=C/c1c(Cl)cccc1Cl)C1CCN(CCCCCNC(=O)/C=C/c2ccc(Cl)c(Cl)c2)CC1 | 78% |
| Cc1cc(-c2ccc3c(c2)CCN(CCC2CCC(NC(=O)/C=C/c4ccc(F)cc4)CC2)CC3)on1.Cl (centres undefined) | 29% |
| Cc1ccc(C(CC(=O)Nc2nccs2)c2ccc(OC(C)C)cc2)cc1 (centres undefined) | 5% |
| O=C(Cn1c(CCc2cccc(F)c2F)cc(=O)c2ccccc21)N(CCN1CCCCC1)Cc1ccc(-c2ccc(C(F)(F)F)cc2)cc1.O=C(O)C(O)C(O)C(=O)O | 9% |
| NC1=NC(c2ccccc2)(c2ccccc2)C(=O)N1Cc1ccccc1Br.O=CO | 36% |
| Cc1cccc2nc(-c3cccc(-c4cccc(NC(=O)CNc5ccc(C(N)=O)cc5)c4)c3)[nH]c12 | 15% |
| Cc1c(S(=O)(=O)Nc2ccc3nccc(N4CCN[C@H](C)C4)c3c2)sc2ccc(Cl)cc12.Cl | 16% |
| Cl.O=C(c1cccc(COc2ccc3c(c2)CCN(C2CCCC2)CC3)c1)N1CCN(c2ccncc2)CC1 | 49% |
| COc1ccc(C=NNc2nc3ccccc3[nH]2)cc1O | 15% |
| Nc1nc(N)c2c(Oc3cccnc3)cccc2n1 | 65% |
| CCc1ccc(N2C(N)=NC(N)=NC2(C)C)cc1.Cl | 51% |
| CC(C)CCNc1nc(NCCCc2ccccc2)c2cc(O)ccc2n1 | 14% |
| CCN(CC)CCN(Cc1ccc(-c2ccc(C(F)(F)F)cc2)cc1)C(=O)Cn1c(CCc2cccc(F)c2F)cc(=O)c2c1CCCC2.O=C(O)C(O)C(O)C(=O)O | 93% |
| N#Cc1cc(C(=O)c2cc(Cl)ccc2O)cn(-c2cccc(C(F)(F)F)c2)c1=O | 0% |
| CCc1cc2c(Sc3nc4ccccc4[nH]3)ncnc2s1 | 6% |
| COc1ccc(Cc2cnc3nc(N)nc(N)c3c2C)cc1.Cl | 65% |
| CC(CN(C)C)C(=O)Nc1ccc(-c2ccc(-c3nc4ccccc4[nH]3)cc2)cc1 (centres undefined) | 2% |
| CC1(C)S(=O)(=O)CC(O)CS1(=O)=O | 8% |
| Cn1nccc1C(=O)NCCNCc1cccc(-c2cccc(-c3nc4cc(F)ccc4[nH]3)c2)c1.O=C(O)C(F)(F)F | 38% |
| Cc1[nH]c(C)c(-c2ccc(Oc3ccc(Cl)cc3)cc2)c(=O)c1Br | 12% |

| SMILES | Inhibition |
| --- | --- |
| Cn1nc(C(F)(F)F)c(-c2ccc(Br)cc2)c1NC(=O)Cc1ccccc1F | 6% |
| CC1CN(Cc2ccc(-c3ccc(-c4nc5cc(F)ccc5[nH]4)s3)cc2)CC(C)O1.O=C(O)C(F)(F)F (centres undefined) | 35% |
| O=C(/C=C/c1ccccc1O)N1CCC(CCN2CCC(c3c[nH]c4ccccc34)CC2)CC1 | 46% |
| COc1ccc(-c2ccc(NC(=O)c3ccc(F)cc3)cc2)cc1CNC(C)C.O=C(O)C(F)(F)F | 24% |
| CC(C)c1cc(Oc2c(I)cc(CCCc3ncc[nH]3)cc2I)ccc1O.Cl | 28% |
| COc1ccc(NC(=O)/C=C/c2ccccc2Cl)cc1OCCN1CCC(c2nc3ccccc3[nH]2)CC1.Cl | 35% |
| COc1cccc2cc(C(=O)N[C@@H](CC(C)C)C(=O)N[C@H](C=NNC(=O)OC(C)(C)C)CC(C)C)oc12 | 8% |
| Cl.N#Cc1ccc(-c2ccc(C(=O)Nc3ccc4c(c3)CCN(C3CCC3)CC4)nc2)cn1 | 24% |
| O=[N+]([O-])c1cc2c(cc1C=NNc1nc(=Nc3ccccc3)[nH]c(=Nc3ccccc3)[nH]1)OCO2 | 0% |
| COCCCNC(=O)[C@H]1CNCCN1C(=O)c1ccccc1.O=C(O)C(F)(F)F | 53% |
| Br.COc1cccc(OC)c1OCCCON1C(=N)N=C(N)NC1(C)C | 53% |
| CC(C)(CN)c1nc(-c2ccc(Cl)c(O)c2)c(-c2ccncc2)[nH]1.Cl | 34% |
| CCN(CC)CCNC(=O)c1ccc(NC(=O)c2cc(-c3ccncc3)nc3ccccc23)cc1 | 1% |
| Cc1cc(N(C)CCCN2CCCCC2)nc(Nc2ccc(Cl)cc2)n1.Cl | 7% |
| Cc1cc(N/N=C/c2cccc([N+](=O)[O-])c2)c2cc(F)ccc2n1 | 3% |
| Cn1nc(C(F)(F)F)c(-c2ccc(F)cc2)c1NC(=O)Nc1ccccc1 | 3% |
| CC(=O)Nc1ccc(OCCN(Cc2ccccc2C(F)(F)F)c2ccc(C#N)c(C(F)(F)F)c2)c(Cl)c1 | 0% |
| CC(C)C[C@H](NC(=O)[C@H](Cc1ccccc1)N(C[C@H](Cc1ccccc1)NC(=O)OC(C)(C)C)C(=O)C(F)(F)F)C(=O)NC1CCN(Cc2ccccc2)CC1 | 13% |
| CN(C)Cc1ccc(-c2cc3c(Nc4ccc(OCc5cccc(F)c5)c(Cl)c4)ncnc3s2)[nH]1 | 8% |
